# PubChem BioAssay (EPA / NIEHS)
# Inconclusive results are not listed. Active and inactive are the calls of the source. How the source made its calls: active means hit-call score of the fitted dose curve at least 0.9, where 1 is the maximum; inconclusive means response in the unintended direction; inactive means score below 0.9.
# Columns and labels:
# [1] = target: Tyrosine-protein phosphatase non-receptor type 14 (Homo sapiens) (UniProt Q15678); test: NVS_ENZ_hPTPN14: NovaScreen (NVS) Enzymatic Assay for human Protein Tyrosine Phosphatase Non-receptor Type 14 (PTPN14) (AID 2283206)
# Tyrosine-protein phosphatase non-receptor type 14 (Homo sapiens), sequence (Q15678 whole entry, looked up): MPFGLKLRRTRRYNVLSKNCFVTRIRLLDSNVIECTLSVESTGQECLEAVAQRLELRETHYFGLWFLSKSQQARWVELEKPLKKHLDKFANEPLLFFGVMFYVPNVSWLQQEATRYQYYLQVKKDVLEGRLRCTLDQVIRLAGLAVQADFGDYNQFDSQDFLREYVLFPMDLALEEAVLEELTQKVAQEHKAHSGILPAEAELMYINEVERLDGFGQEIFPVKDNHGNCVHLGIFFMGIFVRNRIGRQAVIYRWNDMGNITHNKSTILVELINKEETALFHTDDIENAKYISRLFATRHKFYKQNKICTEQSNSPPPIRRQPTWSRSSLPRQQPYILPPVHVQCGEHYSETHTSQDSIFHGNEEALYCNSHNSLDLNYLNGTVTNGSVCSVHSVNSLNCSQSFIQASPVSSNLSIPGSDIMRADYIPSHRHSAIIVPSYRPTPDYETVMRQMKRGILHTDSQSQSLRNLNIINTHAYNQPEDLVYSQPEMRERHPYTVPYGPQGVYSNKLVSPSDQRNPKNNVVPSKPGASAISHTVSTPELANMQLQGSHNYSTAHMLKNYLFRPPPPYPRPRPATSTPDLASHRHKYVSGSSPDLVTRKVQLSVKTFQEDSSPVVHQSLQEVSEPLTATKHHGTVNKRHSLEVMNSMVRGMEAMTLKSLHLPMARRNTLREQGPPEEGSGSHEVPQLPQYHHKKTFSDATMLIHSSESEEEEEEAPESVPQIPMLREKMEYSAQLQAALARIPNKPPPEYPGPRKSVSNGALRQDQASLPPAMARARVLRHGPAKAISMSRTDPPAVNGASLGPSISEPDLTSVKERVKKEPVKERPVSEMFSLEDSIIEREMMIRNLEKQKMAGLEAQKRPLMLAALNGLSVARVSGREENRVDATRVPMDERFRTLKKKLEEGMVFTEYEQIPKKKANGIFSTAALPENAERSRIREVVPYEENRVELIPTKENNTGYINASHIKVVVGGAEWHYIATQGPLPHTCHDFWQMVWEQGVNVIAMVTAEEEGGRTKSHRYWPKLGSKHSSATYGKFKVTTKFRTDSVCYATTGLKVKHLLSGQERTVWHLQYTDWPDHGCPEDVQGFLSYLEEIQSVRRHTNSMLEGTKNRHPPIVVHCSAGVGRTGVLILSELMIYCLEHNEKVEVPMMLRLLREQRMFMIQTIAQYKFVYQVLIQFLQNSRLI
# Method in brief: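 Cell-free recombinant human PTPN14 with fluorescent substrate, read 0.5 h after dosing by fluorescence and electrophoretic mobility shift separating substrate from product. Primary screen at 25 uM in duplicate; hits run to 50 uM maximum; loss of signal versus DMSO.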
# [2] = target: human Protein Tyrosine Phosphatase Non-receptor Type 1 (PTPN1), PTPN1 (gene 5770) (UniProt P18031); test: NVS_ENZ_hPTPN1: NovaScreen (NVS) Enzymatic Assay for human Protein Tyrosine Phosphatase Non-receptor Type 1 (PTPN1) (AID 2283201)
# human Protein Tyrosine Phosphatase Non-receptor Type 1 (PTPN1), PTPN1 (gene 5770), sequence (P18031 whole entry, looked up): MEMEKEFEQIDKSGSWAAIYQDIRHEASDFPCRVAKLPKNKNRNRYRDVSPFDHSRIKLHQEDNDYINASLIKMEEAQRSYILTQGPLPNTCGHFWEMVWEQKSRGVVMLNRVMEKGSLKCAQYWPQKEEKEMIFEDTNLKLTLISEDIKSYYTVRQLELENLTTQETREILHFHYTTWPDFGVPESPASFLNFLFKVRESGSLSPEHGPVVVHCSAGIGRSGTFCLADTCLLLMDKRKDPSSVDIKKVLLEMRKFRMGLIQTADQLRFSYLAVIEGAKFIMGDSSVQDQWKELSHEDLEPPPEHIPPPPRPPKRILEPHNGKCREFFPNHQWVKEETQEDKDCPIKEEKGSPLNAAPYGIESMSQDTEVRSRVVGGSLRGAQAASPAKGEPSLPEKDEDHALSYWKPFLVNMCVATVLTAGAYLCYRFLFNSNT
# Method: (§1) NVS_ENZ_hPTPN1 is a biochemical, single-readout assay that uses extracted gene-proteins in a cell-free assay. Measurements were taken 1.33 hours after chemical dosing in a 384-well plate.NVS_ENZ_hPTPN1 is one of one assay component(s) measured or calculated from the NVS_ENZ_hPTPN1 assay. It is designed to make measurements of enzyme activity, a form of enzyme reporter, as detected with fluorescence intensity signals by Fluorescence and electrophoretic mobility shift technology.Data from the assay component NVS_ENZ_hPTPN1 was analyzed into 1 assay endpoint. This assay endpoint, NVS_ENZ_hPTPN1, was analyzed in the positive analysis fitting direction relative to DMSO as the negative control and baseline of activity. Using a type of enzyme reporter, loss-of-signal activity can be used to understand changes in the enzymatic activity as they relate to the gene PTPN1. Furthermore, this assay endpoint can be referred to as a primary readout, because this assay has produced multiple assay endpoints where this one serves a enzymatic activity function. To generalize the intended target to other relatable targets, this assay endpoint is annotated to the phosphatase intended target family, where the subfamily is non-receptor tyrosine phosphatase.
# Binding assays used specific radioligands (tritiated, iodinated) with non-radioactive competitive displacement ligands in agonist or antagonist protocols (as indicated) and various reference compounds and inhibitors to titrate specific binding to receptors and transporters. Most enzyme assays (CYPs, kinases, phosphatases, proteases, HDACs) used recombinant protein and specific substrates (fluorescence mostly, some colorimetric and radioactive) and inhibitors, followed by a biochemical separation of substrate and product. All assays for the biochemical HTS were initially run in duplicate at a single concentration (10 uM for CYP450 assays and 25 uM for all others). Assay-chemical combinations meeting a pre-defined threshold (e.g., 30% inhibition and other criteria defined below) were then run in singleton concentration-response format with maximum concentration of 20 uM for CYPs and 50 uM for all others. Each assay was run with positive and negative controls, and concurrent controls on every plate. The follow-up (secondary) screen tested active chemical-pairs in concentration series, as well as a few additional assays not tested in the primary screen, some selected negative inactives, and several cases re-run in the concentration series for confirmatory purposes.
# [3] = target: human Protein Tyrosine Phosphatase Receptor Type B (PTPRB), PTPRB (gene 5787) (UniProt P23467); test: NVS_ENZ_hPTPRB: NovaScreen (NVS) Enzymatic Assay for human Protein Tyrosine Phosphatase Receptor Type B (PTPRB) (AID 2283211)
# human Protein Tyrosine Phosphatase Receptor Type B (PTPRB), PTPRB (gene 5787), sequence (P23467 whole entry, looked up): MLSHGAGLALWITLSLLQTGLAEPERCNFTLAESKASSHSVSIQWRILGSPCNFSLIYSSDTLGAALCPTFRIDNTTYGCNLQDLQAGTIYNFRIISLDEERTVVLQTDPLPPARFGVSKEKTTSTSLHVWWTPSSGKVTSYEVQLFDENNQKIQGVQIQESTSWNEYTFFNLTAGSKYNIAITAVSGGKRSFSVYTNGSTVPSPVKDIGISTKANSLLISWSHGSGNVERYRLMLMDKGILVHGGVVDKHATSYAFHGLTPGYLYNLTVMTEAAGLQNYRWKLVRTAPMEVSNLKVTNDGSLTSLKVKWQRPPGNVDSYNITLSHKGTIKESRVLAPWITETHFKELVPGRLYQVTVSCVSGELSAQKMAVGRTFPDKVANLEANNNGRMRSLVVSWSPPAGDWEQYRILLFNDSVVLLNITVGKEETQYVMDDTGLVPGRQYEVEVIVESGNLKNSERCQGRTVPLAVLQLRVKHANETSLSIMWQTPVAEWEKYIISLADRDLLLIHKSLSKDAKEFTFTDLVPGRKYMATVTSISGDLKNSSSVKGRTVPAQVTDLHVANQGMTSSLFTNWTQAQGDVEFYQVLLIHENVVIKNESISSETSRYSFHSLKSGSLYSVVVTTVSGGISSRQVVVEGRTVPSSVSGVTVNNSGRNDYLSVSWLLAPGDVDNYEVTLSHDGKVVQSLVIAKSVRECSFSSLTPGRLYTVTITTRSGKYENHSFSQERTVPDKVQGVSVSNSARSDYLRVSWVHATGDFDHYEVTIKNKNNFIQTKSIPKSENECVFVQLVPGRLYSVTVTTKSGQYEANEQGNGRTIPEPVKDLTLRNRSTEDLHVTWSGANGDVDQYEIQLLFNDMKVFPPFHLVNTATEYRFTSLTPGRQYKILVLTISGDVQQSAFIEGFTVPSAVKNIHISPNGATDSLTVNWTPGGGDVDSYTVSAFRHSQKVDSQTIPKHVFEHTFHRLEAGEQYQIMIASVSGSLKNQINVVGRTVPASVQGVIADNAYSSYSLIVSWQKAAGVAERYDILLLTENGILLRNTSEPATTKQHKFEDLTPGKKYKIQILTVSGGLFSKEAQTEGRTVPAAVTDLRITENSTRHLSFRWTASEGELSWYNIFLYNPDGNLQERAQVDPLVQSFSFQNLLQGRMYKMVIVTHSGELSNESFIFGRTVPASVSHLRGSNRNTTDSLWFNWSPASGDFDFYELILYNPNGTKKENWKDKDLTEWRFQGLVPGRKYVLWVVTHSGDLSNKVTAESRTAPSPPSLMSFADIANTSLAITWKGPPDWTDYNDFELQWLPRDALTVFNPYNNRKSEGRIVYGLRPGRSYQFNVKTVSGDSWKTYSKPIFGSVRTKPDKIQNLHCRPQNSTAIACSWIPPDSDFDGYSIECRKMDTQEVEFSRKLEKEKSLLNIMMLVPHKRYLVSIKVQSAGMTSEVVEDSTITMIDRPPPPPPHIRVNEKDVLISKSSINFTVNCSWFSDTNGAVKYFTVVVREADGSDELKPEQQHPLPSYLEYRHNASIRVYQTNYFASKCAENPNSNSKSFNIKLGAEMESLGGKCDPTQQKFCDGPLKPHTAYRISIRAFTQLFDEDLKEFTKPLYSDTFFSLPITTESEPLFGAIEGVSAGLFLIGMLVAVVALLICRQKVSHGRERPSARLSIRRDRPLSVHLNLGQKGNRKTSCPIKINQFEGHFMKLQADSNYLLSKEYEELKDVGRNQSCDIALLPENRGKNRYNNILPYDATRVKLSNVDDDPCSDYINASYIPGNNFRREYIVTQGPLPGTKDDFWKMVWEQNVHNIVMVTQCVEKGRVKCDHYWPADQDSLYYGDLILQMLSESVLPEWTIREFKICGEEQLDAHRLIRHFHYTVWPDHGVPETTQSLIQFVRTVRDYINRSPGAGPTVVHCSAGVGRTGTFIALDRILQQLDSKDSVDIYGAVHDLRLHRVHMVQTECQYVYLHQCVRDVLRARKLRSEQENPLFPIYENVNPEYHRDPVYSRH
# Method: as §1, with “NVS_ENZ_hPTPRB” for “NVS_ENZ_hPTPN1”, “1 hour” for “1.33 hours”, “plate.NVS_ENZ_hPTPRB” for “plate.NVS_ENZ_hPTPN1”, “NVS_ENZ_hPTPRB,” for “NVS_ENZ_hPTPN1,”, “PTPRB.” for “PTPN1.”, “receptor” for “non-receptor”
# Binding assays used specific radioligands (tritiated, iodinated) with non-radioactive competitive displacement ligands in agonist or antagonist protocols (as indicated) and various reference compounds and inhibitors to titrate specific binding to receptors and transporters. Most enzyme assays (CYPs, kinases, phosphatases, proteases, HDACs) used recombinant protein and specific substrates (fluorescence mostly, some colorimetric and radioactive) and inhibitors, followed by a biochemical separation of substrate and product. All assays for the biochemical HTS were initially run in duplicate at a single concentration (10 uM for CYP450 assays and 25 uM for all others). […] Each assay was run with positive and negative controls, and concurrent controls on every plate. […]
# [4] = target: Tyrosine-protein phosphatase non-receptor type 11 (Homo sapiens) (UniProt Q06124); test: NVS_ENZ_hPTPN11: NovaScreen (NVS) Enzymatic Assay for human Protein Tyrosine Phosphatase Non-receptor Type 11 (PTPN11) (AID 2283202)
# Method in brief: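 Recombinant human PTPN11 activity on a fluorescent substrate, with substrate/product separated by electrophoretic mobility shift; read 0.5 h after dosing, loss of signal vs DMSO. Duplicate 25 uM screen, then concentration-response up to 50 uM.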
# [5] = target: Tyrosine-protein phosphatase non-receptor type 12 (Homo sapiens) (UniProt Q05209); test: NVS_ENZ_hPTPN12: NovaScreen (NVS) Enzymatic Assay for human Protein Tyrosine Phosphatase Non-receptor Type 12 (PTPN12) (AID 2283204)
# Method in brief: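 Single-concentration duplicates (25 uM) preceded singleton concentration-response up to 50 uM for chemicals passing threshold. Cell-free recombinant PTPN12 activity was read 1.33 h after dosing via fluorescence after mobility-shift separation; loss of signal versus DMSO.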
# [6] = target: human Phosphatase and Tensin Homolog (PTEN), PTEN (gene 5728) (UniProt P60484); test: NVS_ENZ_hPTEN: NovaScreen (NVS) Enzymatic Assay for human Phosphatase and Tensin Homolog (PTEN) (AID 2283203)
# human Phosphatase and Tensin Homolog (PTEN), PTEN (gene 5728), sequence (P60484 whole entry, looked up): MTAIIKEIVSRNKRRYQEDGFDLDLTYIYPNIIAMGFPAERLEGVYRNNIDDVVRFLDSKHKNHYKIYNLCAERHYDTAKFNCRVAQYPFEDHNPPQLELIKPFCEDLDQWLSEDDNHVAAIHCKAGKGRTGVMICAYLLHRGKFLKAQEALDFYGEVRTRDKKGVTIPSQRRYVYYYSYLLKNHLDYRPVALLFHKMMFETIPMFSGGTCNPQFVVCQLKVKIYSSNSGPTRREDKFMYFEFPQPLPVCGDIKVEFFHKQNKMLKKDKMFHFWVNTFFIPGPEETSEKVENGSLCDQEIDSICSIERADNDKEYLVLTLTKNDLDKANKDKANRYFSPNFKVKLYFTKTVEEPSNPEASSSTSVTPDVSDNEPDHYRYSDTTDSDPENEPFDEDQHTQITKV
# Method in brief: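 Cell-free recombinant human PTEN with fluorescent substrate; product separated by electrophoretic mobility shift and read by fluorescence 1 h after dosing. Primary screen in duplicate at 25 uM, actives followed in concentration series versus DMSO.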
# [7] = target: human Protein Tyrosine Phosphatase Non-receptor Type 2 (PTPN2), PTPN2 (gene 5771) (UniProt P17706); test: NVS_ENZ_hPTPN2: NovaScreen (NVS) Enzymatic Assay for human Protein Tyrosine Phosphatase Non-receptor Type 2 (PTPN2) (AID 2283207)
# human Protein Tyrosine Phosphatase Non-receptor Type 2 (PTPN2), PTPN2 (gene 5771), sequence (P17706 whole entry, looked up): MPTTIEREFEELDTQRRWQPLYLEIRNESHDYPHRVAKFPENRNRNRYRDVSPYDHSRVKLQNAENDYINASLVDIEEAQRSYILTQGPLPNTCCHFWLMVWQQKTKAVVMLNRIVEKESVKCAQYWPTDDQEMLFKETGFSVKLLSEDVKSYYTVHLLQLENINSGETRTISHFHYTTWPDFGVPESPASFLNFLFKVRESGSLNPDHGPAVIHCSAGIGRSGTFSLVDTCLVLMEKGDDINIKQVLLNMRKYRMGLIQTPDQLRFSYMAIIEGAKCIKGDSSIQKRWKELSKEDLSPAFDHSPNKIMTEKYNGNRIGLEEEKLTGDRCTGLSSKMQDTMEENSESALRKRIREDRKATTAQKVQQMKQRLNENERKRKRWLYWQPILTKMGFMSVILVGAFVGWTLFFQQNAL
# Method in brief: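 Cell-free recombinant enzyme with fluorescent substrate, product separated by electrophoretic mobility shift; read 1 h after dosing. Primary screen single concentration (25 uM) in duplicate; actives followed in concentration series; loss of signal versus DMSO.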
# [8] = target: human Protein Tyrosine Phosphatase Non-receptor Type 9 (PTPN9), PTPN9 (gene 5780) (UniProt P43378); test: NVS_ENZ_hPTPN9: NovaScreen (NVS) Enzymatic Assay for human Protein Tyrosine Phosphatase Non-receptor Type 9 (PTPN9) (AID 2283209)
# human Protein Tyrosine Phosphatase Non-receptor Type 9 (PTPN9), PTPN9 (gene 5780), sequence (P43378 whole entry, looked up): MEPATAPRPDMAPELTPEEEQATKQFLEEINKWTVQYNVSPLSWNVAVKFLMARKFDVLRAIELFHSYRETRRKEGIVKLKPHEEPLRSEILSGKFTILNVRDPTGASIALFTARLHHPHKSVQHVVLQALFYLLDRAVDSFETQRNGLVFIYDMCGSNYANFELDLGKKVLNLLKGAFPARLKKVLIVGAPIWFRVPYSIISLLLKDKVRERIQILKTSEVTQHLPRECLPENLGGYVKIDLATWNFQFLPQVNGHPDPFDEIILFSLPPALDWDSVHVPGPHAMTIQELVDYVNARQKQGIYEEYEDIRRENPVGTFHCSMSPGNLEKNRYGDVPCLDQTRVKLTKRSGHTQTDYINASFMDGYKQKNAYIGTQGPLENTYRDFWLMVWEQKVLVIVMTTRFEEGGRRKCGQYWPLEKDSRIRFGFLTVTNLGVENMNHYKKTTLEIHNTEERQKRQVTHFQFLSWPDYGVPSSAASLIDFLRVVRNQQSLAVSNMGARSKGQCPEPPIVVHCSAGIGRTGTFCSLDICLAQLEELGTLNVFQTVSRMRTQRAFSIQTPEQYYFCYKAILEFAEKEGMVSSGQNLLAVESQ
# Method in brief: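 Sf9-expressed enzyme in a cell-free assay, fluorescence read 1.33 h after dosing with mobility-shift separation of substrate and product. Tested at 25 uM in duplicate, then up to 50 uM; signal loss versus DMSO.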
# [9] = target: Tyrosine-protein phosphatase non-receptor type 13 (Homo sapiens) (UniProt Q12923); test: NVS_ENZ_hPTPN13: NovaScreen (NVS) Enzymatic Assay for human Protein Tyrosine Phosphatase Non-receptor Type 13 (PTPN13) (AID 2283205)
# Method in brief: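 Cell-free assay of recombinant human PTPN13 with a fluorescent substrate, product separated by electrophoretic mobility shift and read 0.5 h after dosing. Primary screen at 25 uM in duplicate, then concentration-response up to 50 uM. Loss of signal fitted against DMSO.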
# [10] = target: human Protein Tyrosine Phosphatase Non-receptor Type 4 (PTPN4), PTPN4 (gene 5775) (UniProt P29074); test: NVS_ENZ_hPTPN4: NovaScreen (NVS) Enzymatic Assay for human Protein Tyrosine Phosphatase Non-receptor Type 4 (PTPN4) (AID 2283208)
# Method in brief: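 Cell-free assay of PTPN4 expressed in Sf9 cells, using a fluorescent substrate with product separated by mobility shift; read 1.33 h after dosing. Single-point screen at 25 uM, then concentration-response up to 50 uM. Loss of signal relative to DMSO.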
structure (smiles),measurement,setting,value
CCOP(=O)(OCC)Oc1nc(Cl)c(Cl)cc1Cl,outcome,[1],inactive
Nc1cnn(-c2ccccc2)c(=O)c1Cl,outcome,[2],inactive
N#Cc1c[nH]cc1-c1cccc2c1OC(F)(F)O2,outcome,[2],inactive
O=c1n(Cl)c(=O)n(Cl)c(=O)n1Cl,outcome,[3],inactive
CC(C)N1C(=O)c2ccccc2NS1(=O)=O,outcome,[4],inactive
Nc1c(Cl)c(Cl)nc(C(=O)O)c1Cl,outcome,[2],inactive
CC(C)=CC1C(C(=O)OCc2coc(Cc3ccccc3)c2)C1(C)C (configuration not stated),outcome,[5],inactive
CCOc1nc(F)cc2nc(S(=O)(=O)Nc3c(Cl)cccc3Cl)nn12,outcome,[2],inactive
same,AC50,[6],29.9 µM (active)
CCOC(=O)C(C)OC(=O)c1cc(Oc2ccc(C(F)(F)F)cc2Cl)ccc1[N+](=O)[O-] (configuration not stated),outcome,[7],inactive
COP(=S)(OC)Oc1ccc([N+](=O)[O-])c(C)c1,outcome,[1],inactive
N#CN=C1SCCN1Cc1ccc(Cl)nc1,outcome,[6],inactive
same,outcome,[7],inactive
CN=C=S,outcome,[2],inactive
CN/C(=N\[N+](=O)[O-])NCc1cnc(Cl)s1,outcome,[7],inactive
COP(=S)(OC)SCn1nnc2ccccc2c1=O,outcome,[1],inactive
N#Cc1c(Cl)cccc1Cl,outcome,[3],inactive
CC(C)N1C(=O)N(c2ccccc2)CSC1=NC(C)(C)C,outcome,[2],inactive
O=C1C2CC=CCC2C(=O)N1SC(Cl)(Cl)Cl (configuration not stated),AC50,[6],23 µM (active)
same,outcome,[1],inactive
same,AC50,[7],46.9 µM (active)
same,outcome,[8],inactive
CCCC(=NOCC)C1=C(O)CC(CC(C)SCC)CC1=O (configuration not stated),outcome,[2],inactive
same,AC50,[6],18.2 µM (active)
same,outcome,[5],inactive
same,outcome,[9],inactive
same,outcome,[7],inactive
same,AC50,[10],17.9 µM (active)
same,AC50,[8],42.2 µM (active)
same,outcome,[3],inactive
CS(=O)(=O)c1cc(C(F)(F)F)ccc1C(=O)c1cnoc1C1CC1,outcome,[1],inactive
CCN(CC)C(=O)C(C)Oc1cccc2ccccc12 (configuration not stated),outcome,[7],inactive
